FBPA Giardia inh = qHTS Assay for Inhibitors of Fructose-1,6-bisphosphate Aldolase from Giardia Lamblia; A8B2U2; purified Giardia FBPA; Potency, µM (highest dose often 59.6 µM), for the others: at the highest dose activity, negative = inhibition, actives largely listed as inhibitors; hit rate 0.71% among 290,000; note: potency is the fitted concentration of half-maximal effect; % is set by controls: 0 for no effect and ±100 for the full control effect; nearly all actives have a fitted effect of over 55% in size
Target sequence (A8B2U2 whole entry, looked up): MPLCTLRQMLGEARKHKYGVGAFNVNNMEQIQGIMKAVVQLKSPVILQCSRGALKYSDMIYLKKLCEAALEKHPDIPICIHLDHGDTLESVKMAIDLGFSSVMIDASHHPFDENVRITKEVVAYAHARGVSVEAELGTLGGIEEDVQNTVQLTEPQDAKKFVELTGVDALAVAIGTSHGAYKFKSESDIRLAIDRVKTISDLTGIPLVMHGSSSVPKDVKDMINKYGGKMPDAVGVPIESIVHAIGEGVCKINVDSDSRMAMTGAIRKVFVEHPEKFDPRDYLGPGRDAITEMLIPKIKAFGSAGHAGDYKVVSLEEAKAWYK
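40 nM FBPA preincubated 10 min at RT with compound (up to 57.5 uM final), then substrate plus GAPDH/TPI/NAD/arsenate coupling and diaphorase/resazurin added. Fluorescence read after 20 min at RT, 525/598 nm.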
Tb PYK inh = qHTS of Trypanosoma Brucei Inhibitors. hit rate 0.12% among 410,000. TbPYK enzyme, Kinase-Glo Plus ATP luminescence, 45 min. AID 624173, 2012. Potency, µM (doses to about 76.8 µM), for the others: at the highest dose activity, negative = inhibition, hits mostly inhibitors. pyruvate kinase (Trypanosoma brucei), Q57TT1; note: potency is the fitted concentration of half-maximal effect; % is set by controls: 0 for no effect and ±100 for the full control effect; nearly all actives have a fitted effect of over 50% in size
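TbPYK + substrate in 50 mM TEA pH 7.2, 100 mM KCl, 10 mM MgCl2, 0.05% BSA, 0.01% Tween-20; cpd pinned; ADP 130 uM final; 45 min RT; Kinase-Glo Plus 10 min; luminescence endpoint.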
CHX counter = Cycloheximide Counterscreen for Small Molecule Inhibitors of Shiga Toxin; cell reporter, cycloheximide protein synthesis inhibition counterscreen; max response, %; hit rate 12% among 300,000; AID 2314, 2010; in the data active = max response mostly above about 13%, no sharp cut-off; inactive = mostly below about 14%; note: read at 38.3 µM for the half of the compounds with a filed dose; 0% is about no effect
Sm TGR inh = qHTS Assay for the Inhibitors of Schistosoma Mansoni Peroxiredoxins; AID 485364, 2010; purified TGR, DTNB reduction, TNB absorbance 405 nm; Potency, µM (highest dose often 114 µM), for inactives: at the highest dose activity change, negative = inhibition, most hits filed as inhibitors; hit rate 3% among 360,000; note: potency is the fitted concentration of half-maximal effect; % is set by controls: 0 for no effect and ±100 for the full control effect; nearly all actives have a fitted effect of over 60% in size
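TGR 20 nM + NADPH 100 uM (dispensed conc.), cpd preinc 15 min RT; start with NADPH (500 uM addition) then DTNB (15 mM addition). Kinetic TNB absorbance, 405 nm filter. Four-parameter Hill fit across titration.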
Shiga toxin inh = A qHTS for Small Molecule Inhibitors of Shiga Toxin | Vero cells, Shiga toxin protein synthesis inhibition reporter | hit rate 9.2% among 290,000 | inhibition, % at 38.7 µM | AID 2315, 2010; in the data active = inhibition mostly above about 28%, no sharp cut-off; inactive = mostly below about 43%; note: 0% is about no effect
LmPK inhibitor = qHTS Assay for Inhibitors of Leishmania Mexicana Pyruvate Kinase (LmPK); purified LmPK, Kinase-Glo ATP luminescence, 1 h; Potency, µM (doses to about 57.5 µM), inactives show top-dose activity change, negative = inhibition, most hits filed as inhibitors; hit rate 0.37% among 290,000; note: potency is the fitted concentration of half-maximal effect; % is set by controls: 0 for no effect and ±100 for the full control effect
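Purified LmPK (0.1 nM) with 0.5 mM PEP and 0.1 mM ADP in imidazole buffer pH 7.2 with MgCl2/KCl, 1 h at room temperature. ATP formed was read by luciferase luminescence and normalized to no-enzyme and uninhibited controls.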
An asterisk follows results filed as active; u = inconclusive; x = no result given; + = active, no number. The entries come from a sample that favours hits as a whole. Unless noted, calls come from the whole dose curve; as a rule, active = well fitted curve in the direction sought with a large enough effect; inconclusive = small, poorly fitted or top-dose-only effect, or another doubt; inactive = no such curve, though single readings can be large; an effect the other way counts as inactive or inconclusive.

SMILES	FBPA Giardia inh	Tb PYK inh	CHX counter	Sm TGR inh	Shiga toxin inh	LmPK inhibitor
CC(C)(C)C(=O)Nc1nc(-c2ccc3c(c2)OCO3)cs1	-11%	29%	24*	-16%	51*	8%
CCOC(=O)c1c(C)oc2nc(C)nc(N3CCN(c4ccc(C(C)=O)cc4)CC3)c12	x	0%	x	4%	x	x
COc1cccc(C(=O)c2ncc(C(F)(F)F)cc2Cl)c1	-18%	-7%	28	50µM*	34*	-1%
O=C(CSC1=NCCS1)Nc1ccc2ccccc2c1	-9%	3%	36*	5%	117*	1%
Cc1noc(C)c1-c1ccc2ncnc(NCc3ccccc3Cl)c2c1	0%	x	2	x	-4	x
CCN1C(=O)C(=Cc2cc(C)n(C3CC3)c2C)C(=O)N(CC)C1=S	-2%	-12%	2	-29%	-8	-1%
Cc1cccc(C)c1NC(=O)/C(C#N)=C/c1ccc(-c2ccc(C(=O)O)cc2)o1	-10%	-1%	21*	2%	70*	-2%
O=Cc1ccc(F)c([B-](F)(F)F)c1	x	-10%	x	x	x	x
Cc1cc(N2CCOCC2)n2ncc(-c3ccccc3)c2n1	0%	11%	34*	-18%	100*	-16%
COc1cccc(OCc2nnc(SC)n2C)c1	3%	-12%	32*	-2%	45	-5%
O=C(/C=C/c1ccc2c(c1)OCO2)N1CCOCC1	1%	0%	26*	4%	67*	-9%
O=C(N/N=C\c1ccccc1)c1sccc1-n1cccc1	-17%	-1%	26*	0%	49*	-3%
O=C(Nc1nccs1)c1cccc(NC(=O)C2CC2)c1	5%	8%	9	5%	13	6%
CN(C)CCOc1ncnc2c1oc1ccccc12	-13%	-3%	1	-8%	2	2%
CCCn1c2ccccc2c2cnn(CC(=O)NCc3ccccc3Cl)c(=O)c21	x	-2%	x	-1%	x	x
N/C(=N/S(=O)(=O)c1ccccc1)c1cccc([N+](=O)[O-])c1	-1%	3%	-4	u	-1	7%
COc1ccc(NC(=O)c2cnc3sccn3c2=O)cc1	-1%	2%	27*	-8%	43*	-10%
Nc1nnc(SCc2coc(-c3ccc(Cl)cc3)n2)s1	-5%	1%	39*	-13%	64*	0%
OCc1nc2ccccc2n1CCCOc1ccccc1	-3%	-2%	30*	0%	35*	2%
Fc1ccc(COc2ccccc2C(=S)N2CCCC2)cc1	0%	-12%	2	-9%	34	-2%
Cc1c(Cl)cccc1NC(=O)CCn1cnnn1	x	-4%	x	-3%	x	x
COc1cccc(-c2nnc(-c3ccc(C)o3)o2)c1	25%	3%	27*	-17%	29*	u
COc1ccc(N2CCN(C(=O)COC(=O)CC(NC(N)=O)c3ccc(Cl)cc3)CC2)cc1 (configuration not stated)	x	1%	x	x	x	x
CCN1CCN(c2oc(/C=C/c3ccccc3)nc2C#N)CC1	u	-4%	42*	-2%	38	1%
COC(=O)c1cccc(NC(=O)Cc2nc(-c3ccccc3)sc2-c2ccc(C)cc2)c1	3%	-1%	-5	5%	-2	0%
Cc1cc(-c2nnc(CCC(=O)N(C)CCc3ccccc3)o2)no1	3%	-1%	19*	1%	74*	-1%
CCc1ccc(NC(=O)CC(NCc2cccnc2)C(=O)O)cc1 (configuration not stated)	x	-5%	x	8%	x	x
CC(C)CN(C(=O)c1ccco1)c1nc2ccccc2s1	-8%	-1%	+	3%	43	2%
Cc1ccc(N=C2C(=S)N(c3ccc(C)cc3)C(=N)N2/N=C/c2ccc(Cl)cc2)cc1	7%	-26%	48*	-24%	74*	-1%
